Source: PubChem BioAssay (NCATS)
Calls of active or inactive are those of the source. The call rests on the fitted dose curve; in most records, active means well fitted inhibition curve with a large enough effect; inconclusive means small, poorly fitted or top-dose-only effect; inactive means flat fitted curve, though single readings scatter.

These molecules were tested against Luciferin 4-monooxygenase (Photinus pyralis) (UniProt P08659) (assay: Primary firefly luciferase (FLuc) qHTS assay for identification of artifact compounds. (AID 1845220; further: nearly all actives have a fitted effect of over 60% in size;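 on activity change, negative = inhibition: plate controls were DMSO vehicle for no effect and no enzyme for full effect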)). Settings: purified firefly luciferase, luminescence, 5 min; series mostly up to 54.1 µM; activity change, negative = inhibition: at the top concentration.
Method in brief: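 In this counter-screen for luciferase artifacts, test compounds met substrate (10 uM each luciferin and ATP) before 10 nM enzyme started the reaction. Light output was measured 5 min later.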

| Compound | activity change, negative = inhibition | outcome |
| --- | --- | --- |
| Cc1sc2c(c1C)C(c1ccc(Cl)cc1)=N[C@H](CC(=O)NCCCCNC(=O)COc1cccc3c1C(=O)N([C@H]1CCC(=O)NC1=O)C3=O)c1nnc(C)n1-2 | -0.428% (inactive) | – |
| CC1CCC(=O)CC(SCC(O)C(=O)O)CCC(=O)O1 (centres undefined) | 1.68% (inactive) | – |
| COc1ccc(C[C@H]2COC(=O)[C@@H]2Cc2ccc(O[C@@H]3O[C@H](CO)[C@@H](O)[C@H](O)[C@H]3O)c(OC)c2)cc1OC | -3.52% [at 25.7 µM] (inactive) | – |
| CCC(C)CNCC(=O)N1CCC2SC=CC2C1COc1cccc(C)c1 (centres undefined) | – | inactive |
| C=C1CC2OC(=O)C(COC)C2C(OC(=O)/C(C)=C\C)CC2(C)OC1=CC2=O (centres undefined) | – | inactive |
| CCC(C)(OC(C)=O)C(=O)O[C@H]1[C@H](OC(C)=O)[C@]2(CO)[C@H](O)[C@H](O)[C@]3(C)C(=CCC4[C@@]5(C)CC[C@H](O[C@@H]6O[C@H](C(=O)O)[C@@H](O)[C@H](O[C@@H]7OC[C@H](O)[C@H](O[C@@H]8OC[C@H](O)[C@H](O)[C@H]8O)[C@H]7O)[C@H]6O[C@@H]6O[C@H](CO)[C@@H](O)[C@H](O)[C@H]6O)C(C)(C)C5CC[C@]43C)[C@@H]2CC1(C)C (some centres undefined) | -11% [at 11.6 µM] (inactive) | – |
| NC(=O)c1nc(Nc2ccccc2)sc1NC(=O)C1CCCCC1 | – | inactive |
| CC1=CC2/C=C(\C)CCC(O)C/C=C/C(=O)OC23C(=O)NC(CC(C)C)C3C1C (centres undefined) | 0.426% [at 25.7 µM] (inactive) | – |
| CC(=O)N1CCN(CCOc2ccc(C3CCN(C4=Nn5c(nnc5C(F)(F)F)CC4)CC3)cc2)CC1 | – | inactive |
| Cc1ccc(C(C)C)c(O[C@@H]2O[C@H](CO)[C@@H](O)[C@H](O)[C@H]2O)c1 | -9.52% (inactive) | – |
| Cc1ccc(F)cc1S(=O)(=O)N[C@@H]1CCN(Cc2ccc(OC(C)C)cc2)C1 | -0.203% (inactive) | – |
| O=c1[nH]c2ccccc2n1CCN1CCN(c2cccc(C(F)(F)F)c2)CC1 | – | inactive |
| CC(C)n1nc(C#Cc2ccccc2)c2c(N)ncnc21 | – | inactive |
| CC(CCC1(O)OC2CC3C4CC=C5CC(O[C@@H]6O[C@H](CO)[C@@H](O[C@@H]7O[C@@H](C)[C@H](O)[C@@H](O)[C@H]7O)[C@H](O)[C@H]6O[C@@H]6O[C@@H](C)[C@H](O)[C@@H](O)[C@H]6O)CCC5(C)C4CCC3(C)C2C1C)CO[C@@H]1O[C@H](CO)[C@@H](O)[C@H](O)[C@H]1O (some centres undefined) | -3.06% [at 11.6 µM] (inactive) | – |
| O=C(Nc1cccnn1)N1CCN(c2nccc(-c3ccc(F)c(F)c3)n2)CC1 | -8.12% [at 115 µM] (inactive) | – |
| C[C@H](Nc1cc2c(-c3ccc4c(c3)OCO4)noc2cn1)c1ccccc1 | – | inactive |
| C=C1CCCC2(C)CCC(C(C)(C)OC3OC(C)C(O)C(O)C3OC(=O)/C(C)=C\C)CC12 (centres undefined) | -4.83% [at 25.7 µM] (inactive) | – |
| CC(C)c1cc(-c2ccc(F)c3ccccc23)nc(N)n1 | 1.44% (inactive) | – |
| C=C1C(=O)OC2C1CCC1(C)C(O)CCC(=C)C21 (centres undefined) | – | inactive |
| C/C=C(/C)C(=O)OC1C=C2C3C(C)C(C)C(OC(=O)C(C)C(C)O)CC3(C)CCC2(C)C2(C)CC(OC(C)=O)C3C(C)(C)C(O)C(=O)CC3(C)C12 (centres undefined) | -1.61% [at 25.7 µM] (inactive) | – |

| Compound | activity change, negative = inhibition | outcome |
| --- | --- | --- |
| C=C1C(=O)O[C@@H]2C(OC(=O)/C(C)=C\C)/C(C)=C\C(=O)/C=C(\C)C[C@H](O)[C@@H]12 (some centres undefined) | -5.65% (inactive) | – |
| OC(CC1c2ccccc2-c2cncn21)C1CCCCC1 (centres undefined) | -7.86% (inactive) | – |
| CCC(C)C(=O)O[C@H]1[C@H](O)[C@@]2(COC(C)=O)C(CC1(C)C)C1=CCC3[C@@]4(C)CC[C@H](O[C@@H]5O[C@H](C(=O)O)[C@@H](O)[C@H](O)[C@H]5O)[C@@](C)(CO)C4CC[C@@]3(C)[C@]1(C)C[C@@H]2O (some centres undefined) | – | inactive [at 11.6 µM] |
| Nc1ncnc2c1c(-c1ccc(Cl)cc1)nn2-c1cccc(-c2cnnn2Cc2cccc(-c3ccccc3)c2)c1 | – | inactive |
| CCC[C@H](N[C@H]1CCc2cc(F)cc(F)c2C1)C(=O)Nc1cn(C(C)(C)CNCC(C)(C)C)cn1 | 4.6% (inactive) | – |
| CC(C)(C)C1CCN(C(=O)n2ncc(C(O)(c3ccccc3)c3ccccc3)n2)CC1 | 2.99% (inactive) | – |
| C/C=C/C=C/C=C/C(=O)O[C@@H]1C=C2COC(=O)[C@]2(O)[C@@]2(C)CCCC(C)(C)[C@H]12 | 1.16% [at 25.7 µM] (inactive) | – |
| C=CCc1ccc(OC(C)Cc2ccc(OC)c(OC)c2)c(OC)c1 (centres undefined) | -2.47% (inactive) | – |
| C=C(COC(=O)C(O)C(O)CN)C12OC1C1(C)C(=CC2=O)C(O)C(O)CC1C (centres undefined) | – | inactive |
| COC1CC(O[C@H]2CC[C@]3(C)C4CC[C@@]5(C)C(=O)[C@]4(CC[C@@H]3C2)CC[C@@H]5C2=CC(=O)OC2)OC(C)C1OC1OC(COC2OC(CO)C(O)C(O)C2O)C(O)C(O)C1O (some centres undefined) | – | inactive [at 11.6 µM] |
| COC1CC(=O)C23C(=O)NC(Cc4c[nH]c5ccccc45)C2C(C)C2(C)OC2C3/C=C/CC(C)CC1O (centres undefined) | -0.989% [at 25.7 µM] (inactive) | – |
| Cc1ccc(C)c(NC(=O)[C@@H]2CCCN2S(=O)(=O)c2cccc3cccnc23)c1 | – | inactive |
| Fc1ccc(-c2nc(-c3ccccc3F)[nH]c2-c2ccncc2)cc1 | 0.748% (inactive) | – |
| CC(C)(Cc1ccccc1)NCC(O)c1ccc(O)c(NS(C)(=O)=O)c1 (centres undefined) | -7% (inactive) | – |
| COc1cc(NC(=O)c2cc(C3CC3)on2)c(OC)cc1Cl | – | inactive |
| C=C(C)C(=O)O[C@H]1[C@H]2C(=C)C(=O)O[C@@H]2/C=C(\CO)CC/C=C(/C=O)[C@@H]1O | -8.18% (inactive) | – |
| CC(C)n1c(=O)c(C(=O)NC2CC3CCC(C2)N3C[C@@H](O)CN(C)S(C)(=O)=O)cc2ccccc21 (some centres undefined) | -0.589% (inactive) | – |
| O=C(Nc1ccc(CN2CCOCC2)cc1)c1ccc(-c2cccc(Cl)c2)o1 | -10.3% (inactive) | – |
| Cc1ccc(OC[C@H](O)[C@H](C)NC(C)C)c2c1CCC2 | – | inactive |
